In all, about 1,400 compounds went through this assay and about 45 (3%) were called active. Not all results are given here. Potency and affinity values are given separately. A number with no mark means an inactive call.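 The calls were made as follows: active = half-maximal dose of signal decrease from fit no higher than ten times the top valid tested dose; inconclusive = fit invalid, or curve flat with 30 to 70% inhibition; inactive = the rest.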
The compounds below were run against Lysine-specific demethylase 4A (Homo sapiens) (UniProt O75164) (assay: JMJD2A histone demethylase inhibitors, dose response, selectivity assay for GASC-1 inhibitor project, biochemical, DELFIA europium, cherry-picked samples (AID 488840;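 also: europium signal reports the dimethyl H3K9 product detected by antibody so inhibitors lower it; 0% = median of neutral control wells and -100% = median of positive control wells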)). Conditions: GST-JMJD2A(1-420) H3K9me3 demethylation; series mostly up to 6 µM; activity change, negative = inhibition: at the top concentration.
Chain of Lysine-specific demethylase 4A (Homo sapiens) (O75164 whole entry, looked up): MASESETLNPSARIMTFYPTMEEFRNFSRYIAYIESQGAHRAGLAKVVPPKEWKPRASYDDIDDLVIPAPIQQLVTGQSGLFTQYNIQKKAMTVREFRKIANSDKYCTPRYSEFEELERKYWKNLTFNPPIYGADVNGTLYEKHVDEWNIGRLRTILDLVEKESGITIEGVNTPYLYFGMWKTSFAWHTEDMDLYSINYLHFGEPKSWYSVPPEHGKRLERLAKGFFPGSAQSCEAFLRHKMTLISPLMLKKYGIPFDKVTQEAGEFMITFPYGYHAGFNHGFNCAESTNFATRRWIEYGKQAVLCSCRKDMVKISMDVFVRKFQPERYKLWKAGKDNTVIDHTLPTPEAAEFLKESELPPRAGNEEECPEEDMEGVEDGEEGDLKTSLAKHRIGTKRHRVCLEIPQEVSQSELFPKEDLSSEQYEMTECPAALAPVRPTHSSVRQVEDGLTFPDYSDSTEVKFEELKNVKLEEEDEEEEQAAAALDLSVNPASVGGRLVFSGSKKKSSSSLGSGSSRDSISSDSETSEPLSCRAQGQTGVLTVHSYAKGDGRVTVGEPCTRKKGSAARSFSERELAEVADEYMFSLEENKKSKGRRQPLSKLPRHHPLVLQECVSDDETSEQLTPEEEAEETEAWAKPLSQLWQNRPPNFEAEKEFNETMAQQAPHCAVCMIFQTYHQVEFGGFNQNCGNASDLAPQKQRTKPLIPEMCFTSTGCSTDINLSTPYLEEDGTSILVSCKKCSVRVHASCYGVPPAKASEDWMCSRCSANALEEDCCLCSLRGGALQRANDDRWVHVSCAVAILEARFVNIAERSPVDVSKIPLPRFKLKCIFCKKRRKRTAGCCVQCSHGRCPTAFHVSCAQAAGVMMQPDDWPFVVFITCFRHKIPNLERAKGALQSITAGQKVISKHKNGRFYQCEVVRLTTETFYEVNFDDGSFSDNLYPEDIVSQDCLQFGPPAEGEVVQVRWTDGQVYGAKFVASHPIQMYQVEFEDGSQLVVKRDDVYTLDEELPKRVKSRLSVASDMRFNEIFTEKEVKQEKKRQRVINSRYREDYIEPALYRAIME

Structure (SMILES) | activity change, negative = inhibition [%]
COc1cc2c(cc1OC)C(COc1ccc(F)cc1)NCC2 (centres undefined) | -1.68
CC(C)CN(C(=O)c1ccc(N2CCCC2=O)cc1)c1c(N)n(Cc2ccccc2)c(=O)[nH]c1=O | 8.41
OC(COc1ccc2ccccc2c1Br)Cn1cnc(-c2ccccc2)c1 (centres undefined) | -1.19
COc1ccc2cc3cc(C(=O)N4CCN(C5CCCCC5)CC4)oc3nc2c1 | 0.0255
C[C@@H]1CN([C@H](C)CO)C(=O)c2cccc(NS(=O)(=O)c3ccccc3)c2O[C@H]1CN(C)C | 5
COC(=O)c1cc(C#N)c(OC)nc1C | 5.1
CSc1ccc(-c2nc(CSCC(=O)N3CCOCC3)c(C)o2)cc1 | 4.78
Cc1ccc(/C=N\NC(=O)c2cc([N+](=O)[O-])cc([N+](=O)[O-])c2)o1 | -2.67
O=C(N/N=C/c1cc([N+](=O)[O-])cc([N+](=O)[O-])c1O)/C(=C\c1cccs1)NC(=O)c1ccccc1 | 1.28
COc1cc(C#N)c(N=C(SCC#N)N2CCOCC2)cc1OC | -3.54
Cc1ccc(NC(=O)C(=O)NCCN2CCN(C(=O)C(c3ccccc3)c3ccccc3)CC2)cc1 | 5.03
COc1ccc(CCN2C(=O)CC(NNC(=O)c3ccccc3Br)C2=O)cc1 (centres undefined) | 5.48
CNC(=O)/C(C#N)=C/c1c(N(Cc2ccccc2)Cc2ccccc2)nc2ccccn2c1=O | -3.91
O=C(CSc1nnc(CNC(=O)c2ccccc2F)o1)NCCc1ccccc1 | 3.34
COc1ccc(NC(=O)C2OC3OC(C)(C)OC3C3OC(C)(C)OC23)cc1 (centres undefined) | 3.01
C=CCOc1ccc(C(=O)NC2CCCCC2)cc1 | -3.43
Cc1cc(=O)[nH]c(CN2CCOCC2)n1 | 0.421
COc1ccc(N2CCN(C(=O)c3nn(C)c4c3CS(=O)(=O)c3ccccc3-4)CC2)cc1 | 1.99
O=c1cc(NC2CCCCCC2)[nH]c(=O)[nH]1 | -9.15
CCCc1nn2c(=O)cc(CSCC(=O)Nc3ccccc3)nc2s1 | -2.93
Cc1nnsc1C(=O)NNS(=O)(=O)c1ccccc1 | 0.407
CCC(=O)N1CCc2cc(S(=O)(=O)CCC(=O)Nc3cccc(F)c3)ccc21 | 3.52
C#CCOCCOCCOCCNc1nc(N2CCOCC2)nc(N2CCN(C(=O)[C@H](Cc3cc4ccccc4[nH]3)n3cc([C@@H](N)CC(C)C)nn3)CC2)n1 | -4.26
CC(=O)Nc1ccc(NC(=O)C2CCN(C(=O)c3cccs3)CC2)cc1 | -8.37
COc1ccc(NC(=S)N2CCC(C(=O)N3CCCCCC3)CC2)cc1 | 0.103

Structure (SMILES) | activity change, negative = inhibition [%]
CCC(CC)NC(=O)CSc1nnc(-c2ccc(OC)cc2)n1C(C)C | -3.51
Cc1ccc(CNC(=O)CCC2CCCN(Cc3ccc4cccc(F)c4n3)C2)o1 (centres undefined) | 1.48
COc1ccc(/C=N/Nc2cc(=O)n(C)c(=O)n2C)cc1OC | -8.8
CC1=NN(C(=O)Cc2ccccc2)C(O)(c2cccnc2)C1 (centres undefined) | 2.71
C#CCOCCOCCOCCNc1nc(N2CCN(C(=O)[C@H](CCCCN)n3cc(CN)nn3)CC2)nc(N2CCN(C(=O)[C@H](CCC(=O)O)n3cc([C@@H](N)CCSC)nn3)CC2)n1 | 1.72
CCN(CC)C(=O)[C@H]1CC(CC(=O)NC/C=C(\C)CCC=C(C)C)C(=O)N2CCc3c([nH]c4ccccc34)[C@]12C (some centres undefined) | 7.5
Cc1ccc(/C(N)=N/OC(=O)CCC2CCCCC2)cc1 | 0.447
O=c1cc(N2CCc3ccccc32)[nH]c(=O)n1-c1ccccc1 | 4.98
CCc1ncc(C)[nH]1 | -14.1
Cc1noc(C)c1COc1ccc(C(=O)NCC2CCCO2)cc1 (centres undefined) | -4.92
O=c1cc(-c2ccc(O)c(O)c2)oc2c(C3O[C@H](CO)[C@@H](O)[C@H](O)[C@H]3O)c(O)cc(O)c12 (some centres undefined) | -24
CCC(C)NC(=S)N1CCN(C)CC1 (centres undefined) | 1.71
COc1cccc(NC(=O)N2CCN(c3cccc(C)c3)C(C)C2)c1 (centres undefined) | 0.171
COC(=O)[C@]1(Cc2ccccc2)N[C@H](CN(C)C(=O)Nc2ccccc2)[C@@H]2C(=O)N(C)C(=O)[C@@H]21 | 6.68
O=C(NCc1nnc(SCC(=O)N2CCCC2)o1)c1ccccc1F | -1.83
O=[N+]([O-])c1ccccc1N/N=C\c1ccccc1Cl | -1.83
CCC(=O)Nc1ccccc1Nc1cc(C#N)c(C#N)cc1[N+](=O)[O-] | -1.89
Cc1ccc(Nc2nnc(SCC(=O)N(C)C3CCS(=O)(=O)C3)s2)cc1 (centres undefined) | 3.34
CCO[C@@H]1OC(C(=O)NC2CC2)=C[C@H](c2c[nH]c3ccccc23)[C@H]1CCCO | -1.12
Cc1occc1-c1nnc(SCC(=O)c2cc3ccccc3oc2=O)o1 | 2.21
O=C(NCCCn1ccnc1)c1cc2c(ccc3ccccc32)o1 | 4.32
COc1ccccc1NC(=O)c1cccs1 | -1.95
COc1ccccc1NC(=O)COC(=O)/C=C/c1cccs1 | 4.06
Cc1ccc(C(=O)NCCCCNC(=O)c2ccc(C)o2)o1 | -5.72

— PubChem BioAssay AID488840 (Broad Institute, 2010)
